KB-V1 MDR tox – qHTS assay for MDR1-selective chemotherapeutics: Primary screen using the drug-selected MDR subline cells KB-V1; KB-V1 MDR cells viability, CellTiter-Glo, 72 h; Potency, µM (highest dose often 46.1 µM), usual class: cytotoxic; hit rate 3.4% among 400,000; AID 1347076, 2019; further: on the % scale 0 is the no-effect control and ±100 the full control effect; nearly all actives have a fitted effect of over 60% in size
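Drug-selected KB-V1 cells, grown in DMEM lacking phenol red with 10% FBS, receive compound titrations; after three days at 37 degrees C, surviving cell ATP is quantified by CellTiter-Glo luminescence and responses normalized and curve-fitted.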
KB-3-1 cytotox – qHTS assay for MDR1-selective chemotherapeutics: Primary screen using the parental adenocarcinoma cell KB-3-1; KB-3-1 viability, CellTiter-Glo ATP luminescence, 72 h; Potency, µM (highest dose often 46.1 µM), usual class: cytotoxic; hit rate 1.4% among 400,000; AID 1347075, 2019; further: on the % scale 0 is the no-effect control and ±100 the full control effect; nearly all actives have a fitted effect of over 60% in size
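KB-3-1 cells, DMEM (no phenol red) + 10% FBS; compound by pin transfer, 72 h, 37 °C. Readout: CellTiter-Glo luminescence after 10 min. Data normalized, curve-fitted.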
SW480 rerep – A quantitative high throughput screen for small molecules that induce DNA re-replication in SW480 colon adenocarcinoma cells; SW480 DNA re-replication, Hoechst DNA content imaging, 48 h; Potency, µM (highest dose often 46.1 µM), for the others: at the highest dose re-replication activation, usual class: activators; hit rate 1.8% among 340,000; AID 624297, 2012; further: % of control where 0% means no effect; nearly all actives have a fitted effect of over 55% in size
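Quantitative HTS format with DMSO vehicle controls; 48 hr drug incubation at 37 C, then 40 min Hoechst staining and scanning imager measurement at 405 nm excitation.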
MCF10A rereplic – A quantitative high throughput screen for small molecules that induce DNA re-replication in MCF 10a normal breast cells; MCF 10A DNA re-replication, Hoechst nuclear intensity, 48 h; Potency, µM (highest dose often 46.1 µM), for inactives: at the highest dose activity, positive = re-replication, hits mostly activators; hit rate 2.9% among 350,000; further: % of control where 0% means no effect; nearly all actives have a fitted effect of over 50% in size
PINK1 modulator – A Quantitative High throughput Screen to Identify Chemical Modulators of PINK1 Expression; PINK1 immunofluorescence, high-content cytometry, 24 h; Potency, µM (titrated, usually from 76.6 µM), inactives show at the highest dose activation (PINK1 increase), most hits filed as activators; hit rate 0.2% among 410,000; AID 624263, 2012; active means well fitted activation curve with a large enough effect; inconclusive means small, poorly fitted or top-dose-only effect; cell line not stated here; further: % of control where 0% means no effect; nearly all actives have a fitted effect of over 65% in size
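A stable cell line was treated with compounds at 5 concentrations for 24 hours, with CCCP as control. PINK1 levels and mitochondrial localization were measured by immunofluorescence with mitochondrial, cell and nuclear markers after fixation, read by laser-scanning cytometry.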
Starred values were filed as active, the others as inactive; i = inactive; ? = inconclusive; · = no result shown; [ ] = another dose, or the depositor's remark. Compounds with a hit are over-represented: about 6.7% of the library has one in this group of screens. Unless noted, the call rests on the fitted dose curve; in most records, active means well fitted curve in the direction sought with a large enough effect; inconclusive means small, poorly fitted or top-dose-only effect, or another doubt; inactive means no such curve, though single readings can be large; an effect the other way counts as inactive or inconclusive. Potency means the concentration at half of the fitted maximal effect.

SMILES | KB-V1 MDR tox | KB-3-1 cytotox | SW480 rerep | MCF10A rereplic | PINK1 modulator
CCCCC1=NN(C(=O)c2cocc2C)C(O)(C(F)(F)F)C1 (configuration not stated) | i | i | 7.3µM* | ? | 3%[38.3 µM]
CC1CC(=O)N(CC(=O)NCc2ccccc2)c2ccccc2S1(=O)=O (configuration not stated) | i | i | -5% | -1% | 1%
O=C(/C=C/c1ccc(Cl)cc1)N1CCN(c2ccc([N+](=O)[O-])c(N3CCOCC3)c2)CC1 | 2.3µM* | ? | -54% | 2% | -1%
Nc1ncn([C@H]2C[C@H](O)[C@@H](CO)O2)c(=O)n1 | i | i | 0.23µM* | -2% | 0%
O=C1CCN(Cc2ccc(O)cc2)CCN1[C@H](CO)Cc1ccccc1 | i | i | -3% | 19% | 0%
COc1ccc(OC)c2sc(N(Cc3cccnc3)C(=O)c3ccc(C(C)=O)cc3)nc12 | i | i | · | · | -1%
O=C1CCN(Cc2ccccc2)CCN1[C@H](CO)Cc1ccccc1 | ? | i | 5.2µM* | -35% | 4%
COc1cc(OC)c(CN2CCC(Cc3ccccc3)CC2)cc1Br | i | ? | 19% | 12µM* | ?
CCC1C(O)=C(c2ccccn2)C(=N)N1c1ccccc1 (configuration not stated) | i | i | 18µM* | 13µM* | ·
CC(C=CC(O)=C1C(=O)CNC1=O)=C[C@@H](C)C1OC2(C)OC(C(=O)C3O[C@@]32C)C1C (some centres not stated) | i | ? | · | · | 4%
O=C(CN1CCN(CC(=O)Nc2ccc(OCc3ccccc3)cc2)CC1)Nc1ccc(F)cc1 | 3.7µM* | i | 13% | 28% | -2%[38.3 µM]
COc1ccccc1C(=O)n1nc(-c2ccccc2)nc1NCc1ccco1 | ? | i | -8% | -4% | 1%[38.3 µM]
CC(=O)N1CCC2(CC1)CN(Cc1ccccc1)C2 | · | · | · | · | -1%
COc1ccccc1/C=C1\CCC(C2CCCC2)C1=O (configuration not stated) | i | i | -2% | 18µM* | 4%
Oc1c(C(c2ccccc2F)N2CCOCC2)sc2nc(-c3ccco3)nn12 (configuration not stated) | i | i | · | · | 3%
CCOC(=O)C1=C(C)OC(=Cc2ccccc2)C1=O | i | i | · | · | -1%
CC(C)CNS(=O)(=O)c1ccc(S(=O)(=O)N2CCC3(CC2)OCCO3)cc1 | 15µM* | i | 0.18µM* | -57% | 5%
COc1ccc(Br)cc1/C=C/C(=O)Nc1ccc2ccccc2c1 | i | i | -2% | ? | 4%
O=C(CN1CCN(S(=O)(=O)c2ccc3ccccc3c2)CC1)Nc1ccc2c(c1)CCC2 | 18µM* | i | 22% | 11% | -1%
CCn1c2ccccc2c2cc(NC(=O)c3cccc([N+](=O)[O-])c3C)ccc21 | ? | ? | 10µM* | 18µM* | 5%
Cc1c(C(=O)NCCCN2CCOCC2)sc2nc(-c3ccc(F)cc3)cn12 | i | i | 10% | 13% | -2%[38.3 µM]
Cn1nc(-c2ccccc2F)c2cc(C(=O)NCCc3ccc(Cl)cc3)sc21 | ? | i | · | · | 1%
COc1ccc(Nc2nc3ccccc3nc2-n2nc(C)cc2C)cc1 | i | i | ? | 16µM* | ?
COc1ccc(C(=O)NC2CC(=O)N(c3ccc4c(c3)OCCO4)C2)cc1 (configuration not stated) | i | i | · | · | -1%
COc1ccc(-c2cn3c(C)c(C(=O)Nc4cc(NC(C)=O)ccc4OC)sc3n2)cc1 | i | i | -5% | ? | 10µM*
CC(=O)c1cc(Cl)ccc1OCc1cccc(S(=O)(=O)N2CCOCC2)c1 | 18µM* | i | -13% | 13% | 2%
O=C(CSc1nncn1-c1ccccc1)Nc1cc(Cl)cc(Cl)c1 | i | i | -3% | 0% | 4%[38.3 µM]
